Our source for the growth values is PubChem BioAssay (NCI).

Some test systems named below: HCT-15 colon; HT29 colon; SNB-75 CNS; SNB-19 CNS; U251 CNS; PC-3 prostate; SK-MEL-5 melanoma; UACC-62 melanoma; LOX IMVI melanoma; SK-MEL-28 melanoma; SK-MEL-2 melanoma; EKVX NSCLC; SN12C renal; UO-31 renal; TK-10 renal; ACHN renal; CAKI-1 renal; CCRF-CEM leukemia; MOLT-4 leukemia.
Holding throughout (experiment): NCI-60 one-dose screen, 48 h (100 = growth as untreated, 0 = no growth, -100 = all killed)
Common to all, as to conditions: 10 µM unless noted

Molecules are shown by their SMILES. This is part of a sample that, as a whole, favours compounds with a hit. Of some 83,000 tested, about 20% had one in any assay.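 The endpoint reported here, percent growth, reads 100 for growth as untreated, 0 for no net growth and -100 for all cells dead.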 A number with no mark means an inactive call. Active and inactive are the calls of the source. How the source made its calls: active means growth percent below 10; inactive means the rest.

As to `Cc1cccc(NC(=O)Nc2ccc(-n3cnc4cc(-c5ccc(O)cc5)ccc43)cc2)c1`, the growth was 18.8% in the test with HCT-15 colon; 28.4% in the test on HT29 colon; 69.2% in the test with SNB-75 CNS; 28% in the test with SNB-19 CNS; 26.5% in the test with U251 CNS; 31.2% in the test with PC-3 prostate. The growth in the test on SK-MEL-5 melanoma is 14.4%; in the test with UACC-62 melanoma, 27.3%; in the test on LOX IMVI melanoma it was 30.6%; in the test with SK-MEL-28 melanoma, 44%; with SK-MEL-2 melanoma, 18.1%; in the test on EKVX NSCLC, 35.8%. Moreover, the growth in the test with SN12C renal is 23%; in the test with UO-31 renal it was 27.2%; in the test with TK-10 renal, 21.8%; in the test on ACHN renal, 16.1%; in the test on CAKI-1 renal, 35%; with CCRF-CEM leukemia, 17.8%. Further, the growth with MOLT-4 leukemia is 13.1%.
As for `O=S(=O)(NCCNc1nccc(-c2c(-c3cccc(O)c3)nc3occn23)n1)c1ccccc1`, the growth in the test on HCT-15 colon is 103%; in the test on HT29 colon it was 38.1%; with SNB-75 CNS, 87.8%; with SNB-19 CNS, 94.8%; in the test with U251 CNS, 95.4%; in the test on PC-3 prostate, 85.3%. Besides, the growth with SK-MEL-5 melanoma is 33.7%; in the test on UACC-62 melanoma, 8.22% (active); with LOX IMVI melanoma it was 53.7%; with SK-MEL-28 melanoma it was 34.1%; in the test on SK-MEL-2 melanoma, 61.3%; in the test with EKVX NSCLC, 109%. Further, the growth was 72.7% in the test with SN12C renal; 101% in the test on UO-31 renal; 130% in the test on TK-10 renal; 82.1% in the test on ACHN renal; 78.3% in the test on CAKI-1 renal; 80.9% with CCRF-CEM leukemia. For the same compound, the growth in the test with MOLT-4 leukemia is 94.2%.
In the case of `COc1cccc(-c2cc(C(=O)Nc3ccc(/C=C/c4ccc(OC5CCN(C)CC5)cc4)cc3)ccc2OC)c1`, the growth in the test with HCT-15 colon was -61.8% (active); with HT29 colon it was -60.1% (active); in the test on SNB-75 CNS, -50.3% (active); in the test with SNB-19 CNS, -11.1% (active); with U251 CNS it was -92.6% (active); with PC-3 prostate, 8.53% (active). Moreover, the growth in the test on SK-MEL-5 melanoma was 96%; in the test on UACC-62 melanoma, 69.6%; in the test with LOX IMVI melanoma, -86.9% (active); in the test with SK-MEL-28 melanoma, 41.7%; with SK-MEL-2 melanoma, 98.5%; in the test on EKVX NSCLC, 27.2%. The growth is -78.3% (active) in the test on SN12C renal; 37.7% with UO-31 renal; 1.81% (active) in the test with TK-10 renal; 60.1% in the test on ACHN renal; 109% in the test on CAKI-1 renal; -10.8% (active) in the test on CCRF-CEM leukemia. The growth with MOLT-4 leukemia is -36.4% (active).
On to `N/C(=N\C(N)=N\c1nc2ccccc2s1)c1ccnc(Br)c1`, for which the growth in the test with HCT-15 colon is 19.6%; in the test with HT29 colon, 10.2%; with SNB-75 CNS it was -13.2% (active); with SNB-19 CNS it was 39.1%; in the test with U251 CNS, 26.3%; in the test with PC-3 prostate, 35.3%. The growth with SK-MEL-5 melanoma is 27.1%; in the test with UACC-62 melanoma, 27.7%; in the test with LOX IMVI melanoma it was 33.8%; in the test on SK-MEL-28 melanoma, 57.2%; in the test on SK-MEL-2 melanoma, 7.48% (active); in the test with EKVX NSCLC it was 82.6%. The growth was 40.5% in the test on SN12C renal; 33.1% in the test on UO-31 renal; 82.2% in the test with TK-10 renal; 27.6% in the test with ACHN renal; 25.4% with CAKI-1 renal; 21.3% in the test with CCRF-CEM leukemia. In addition, the growth in the test on MOLT-4 leukemia is 34%.
`CCc1c(Cl)nc(N)nc1Nc1ccc(C)c(C)c1`: the growth is 55.7% in the test on HCT-15 colon; 102% with HT29 colon; 93.5% in the test on SNB-75 CNS; 96.2% in the test on SNB-19 CNS; 88.1% with U251 CNS; 95.8% with PC-3 prostate. Besides, the growth in the test on SK-MEL-5 melanoma was 92.9%; in the test with UACC-62 melanoma, 92.8%; in the test with LOX IMVI melanoma it was 85.7%; in the test on SK-MEL-28 melanoma, 103%; with SK-MEL-2 melanoma, 99.3%; with EKVX NSCLC it was 89.2%. Moreover, the growth in the test with SN12C renal was 99.9%; with UO-31 renal it was 90.8%; with TK-10 renal it was 103%; in the test on ACHN renal, 99.7%; in the test with CAKI-1 renal it was 86.5%; in the test with CCRF-CEM leukemia, 100%. In the test on MOLT-4 leukemia, the growth is 94.4%.
Consider `Cc1cnc(C(=O)Nc2nc3ccc(S(=O)(=O)Nc4ccc(C(C)(C)C)cc4)cc3[nH]2)cn1`, for which the growth in the test on HCT-15 colon is 18%; in the test with HT29 colon it was 12.8%; in the test with SNB-75 CNS, 5.59% (active); with SNB-19 CNS, 31.6%; in the test with U251 CNS, 18.9%; in the test with PC-3 prostate, 20.8%. In addition, the growth is 10.9% in the test on SK-MEL-5 melanoma; 40.2% with UACC-62 melanoma; 42.3% in the test with LOX IMVI melanoma; 35.8% in the test on SK-MEL-28 melanoma; 51.1% in the test on SK-MEL-2 melanoma; 51% with EKVX NSCLC. For the same compound, the growth with SN12C renal was 43.7%; in the test on UO-31 renal, 40.4%; in the test with TK-10 renal it was 43.4%; with ACHN renal, 49.6%; with CAKI-1 renal, 27.3%; with CCRF-CEM leukemia it was 10.8%. Moreover, in the test on MOLT-4 leukemia, the growth is 21.5%.
As to `CN1CCN(c2ccc(NC3=C(Cl)C(=O)c4ncccc4C3=O)cc2C(F)(F)F)CC1`, the growth in the test on HCT-15 colon was -47% (active); with HT29 colon it was 78.3%; with SNB-75 CNS, 96.9%; in the test with SNB-19 CNS, 101%; with U251 CNS it was 88.6%; in the test with PC-3 prostate, 62.9%. For the same compound, the growth was 92.8% in the test on SK-MEL-5 melanoma; 87% with UACC-62 melanoma; -56.2% (active) in the test on LOX IMVI melanoma; 76.9% in the test on SK-MEL-28 melanoma; 89% in the test on SK-MEL-2 melanoma; 110% with EKVX NSCLC. Besides, the growth is 93.9% with SN12C renal; -80.4% (active) in the test on UO-31 renal; -65.9% (active) with TK-10 renal; -56.2% (active) with ACHN renal; -95.6% (active) in the test with CAKI-1 renal; -1.56% (active) with CCRF-CEM leukemia. Moreover, in the test with MOLT-4 leukemia, the growth is 1.95% (active).
In the case of `N#CC(C#N)=Cc1cc2ccccc2nc1Oc1ccc(C(F)(F)F)cc1`, the growth with HCT-15 colon was 85.1%; with HT29 colon, 100%; in the test with SNB-75 CNS, 84.2%; with SNB-19 CNS, 93.2%; with U251 CNS, 91.2%; in the test with PC-3 prostate, 51.5%. Moreover, the growth in the test with SK-MEL-5 melanoma was 94.7%; in the test with UACC-62 melanoma it was 78.4%; with LOX IMVI melanoma, 76.4%; with SK-MEL-28 melanoma, 104%; in the test with SK-MEL-2 melanoma, 103%; in the test on EKVX NSCLC, 84.1%. In addition, the growth was 91.9% in the test on SN12C renal; 43.8% in the test on UO-31 renal; 114% with TK-10 renal; 88.7% in the test with ACHN renal; 67.7% in the test with CAKI-1 renal; 0.288% (active) in the test on CCRF-CEM leukemia. The growth with MOLT-4 leukemia is 54.8%.
